VACV Venus inh = vaccinia inhibition (Venus reporter) | Vaccinia virus Venus reporter expression, fluorescence | Potency, µM (highest dose often 36.5 µM), usual class: inhibitors | hit rate 0.46% among 330,000; calls by dose curve; tested in A549 cells; further: nearly all actives have a fitted effect of over 30% in size
Giardia FBPA inh = inhibitors of Giardia lamblia fructose-1,6-bisphosphate aldolase | A8B2U2 | purified Giardia FBPA | Potency, µM (top dose mostly 59.6 µM), most hits filed as inhibitors | hit rate 0.71% among 290,000; active means well fitted inhibition curve with a large enough effect; inconclusive means small, poorly fitted or top-dose-only effect, or effect the other way; further: nearly all actives have a fitted effect of over 55% in size
Target sequence (A8B2U2 whole entry, looked up): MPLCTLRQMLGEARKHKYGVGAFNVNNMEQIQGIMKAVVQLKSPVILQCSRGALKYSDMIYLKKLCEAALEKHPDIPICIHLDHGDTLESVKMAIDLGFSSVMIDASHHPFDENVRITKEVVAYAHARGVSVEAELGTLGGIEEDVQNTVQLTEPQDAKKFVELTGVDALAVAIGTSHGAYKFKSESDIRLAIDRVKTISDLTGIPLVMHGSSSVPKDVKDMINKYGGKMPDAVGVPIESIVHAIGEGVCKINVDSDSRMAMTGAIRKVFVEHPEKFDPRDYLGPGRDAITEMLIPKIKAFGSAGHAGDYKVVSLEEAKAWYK
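40 nM FBPA preincubated 10 min at RT with compound (up to 57.5 uM final), then substrate plus GAPDH/TPI/NAD/arsenate coupling and diaphorase/resazurin added. Fluorescence read after 20 min at RT, 525/598 nm.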
FMDV inh = blocks foot and mouth disease virus. AID 1159524. FMDV antiviral cell-based qHTS. Potency, µM (top dose mostly 57.9 µM), hits mostly inhibitors. hit rate 1.2% among 410,000; calls by dose curve; tested in HEK293T cells; further: read-out not given here; nearly all actives have a fitted effect of over 45% in size
Vaccinia mCherry = inhibitors of vaccinia virus infection (mCherry reporter signal) | Vaccinia virus mCherry reporter infection, fluorescence | Potency, µM (titrated, usually from 36.5 µM), most hits filed as inhibitors | hit rate 0.63% among 310,000; calls by dose curve; tested in A549 cells; further: nearly all actives have a fitted effect of over 35% in size
Each line names hits and unclear results; the compound was inactive in the other large screens. Compounds with a hit are over-represented: about 2.2% of the library has one in this group of screens.

COC(=O)C1CCCCN1Cc1nc(N(C)C)c2ccccc2n1 (configuration not stated)	none (no result: Giardia FBPA inh)
CC(C)(C=O)C1=CC(=O)c2ccccc2C1=O	Giardia FBPA inh inconclusive, FMDV inh 35µM
COc1cccc(C2=Nn3c(nnc3-c3ccccc3O)SC2)c1	none (no result: VACV Venus inh, Vaccinia mCherry)
O=C([C@@H]1C[C@@H](Sc2nc3ccccc3[nH]2)CN1Cc1ccc(Cl)cc1)N1CCN(c2ccccc2F)CC1	none (no result: Giardia FBPA inh)
CCN(CC)C(=O)C1=C(C)N(Cc2ccc(C(C)(C)C)cc2)C(=O)C(CC(=O)NC(c2ccccc2)c2ccccc2)C1 (configuration not stated)	VACV Venus inh 12.6µM, FMDV inh inconclusive, Vaccinia mCherry inconclusive (no result: Giardia FBPA inh)
CC[C@]12c3[nH]c4ccc(OC)cc4c3CCN1C(=O)C(CC(=O)NCC13CC4CC(CC(C4)C1)C3)C[C@@H]2C(=O)N1CCN(C(=O)c2ccco2)CC1 (some centres not stated)	FMDV inh inconclusive (no result: Giardia FBPA inh)
Cc1ccc(NCN2C(=O)C3C4C=CC(C4)C3C2=O)cc1 (configuration not stated)	none
COc1ccc(NC(=O)c2c(NC(=O)c3ccncc3)sc3c2CCC(C(C)(C)C)C3)cc1 (configuration not stated)	VACV Venus inh inconclusive, FMDV inh inconclusive, Vaccinia mCherry 10µM (no result: Giardia FBPA inh)
CC(C)(C)c1ccc2c(c1)C(=O)c1ccccc1C2=O	none
Cc1nc(C)c(CC(=O)N2CCOc3ccc(CN4CCN(c5ccccn5)CC4)cc3C2)s1	FMDV inh inconclusive, Vaccinia mCherry inconclusive (no result: Giardia FBPA inh)
Cc1cccc(NC(=O)c2ccc(N(Cc3ccccc3)S(C)(=O)=O)cc2)c1	FMDV inh 22µM (no result: Giardia FBPA inh)
Cc1ccc(OCC(O)CNC2CCCC2)c(C)c1 (configuration not stated)	none (no result: VACV Venus inh, Vaccinia mCherry)
C[C@@H]1C=CC(=O)O[C@@H]1c1ccc(C(F)(F)F)cc1	none (no result: VACV Venus inh, FMDV inh, Vaccinia mCherry)
Cc1cc(C(=O)CSc2nnc(N)s2)c(C)n1Cc1cccs1	none
CCCCOc1ccc(C(=O)C(CN2CCOCC2)c2ccccc2)cc1 (configuration not stated)	VACV Venus inh inconclusive, FMDV inh 18µM, Vaccinia mCherry 16µM
O=C(NCCCl)Nc1ccccc1OCCOc1ccccc1NC(=O)NCCCl	VACV Venus inh inconclusive, Vaccinia mCherry 14µM
CC(C)CC(=O)NC(Nc1ccccc1F)C(Cl)(Cl)Cl (configuration not stated)	none
Oc1c(Cl)cc(Cl)cc1/C=N/Nc1ncc(Br)cn1	VACV Venus inh inconclusive, Vaccinia mCherry 1.6µM
CCn1cc(CN2Cc3ccccc3OC(c3ccccc3OC)C2)c(C)n1 (configuration not stated)	none (no result: Giardia FBPA inh)
Oc1ccccc1-c1nc2c3ccccc3c3ccccc3c2[nH]1	Giardia FBPA inh 17.7µM (no result: VACV Venus inh, Vaccinia mCherry)
O=C(COC(=O)c1cc([N+](=O)[O-])ccc1N1CCOCC1)Nc1ccc(Cl)cn1	VACV Venus inh 28µM, Vaccinia mCherry inconclusive (no result: Giardia FBPA inh)
CS(=O)(=O)c1ccccc1NC(=O)COc1ccccc1C(=O)Nc1ccccc1	none (no result: Giardia FBPA inh, FMDV inh)
Cn1c(=O)c([N+](=O)[O-])c(-n2ccnc2)c2ccccc21	FMDV inh 31.6µM
Cc1ccc(C(=O)NCCc2nnc3n2CCN(Cc2ccc4ccccc4c2)CC3)c(C)c1	none (no result: Giardia FBPA inh)
CCOC(=O)CN(C)C(=O)c1cnn(-c2ncc3c(n2)-c2ccccc2CCC3)c1C	none (no result: Giardia FBPA inh)
O=C(CNC(=O)c1ccc2c(c1)OCO2)N/N=C/c1cc(Br)ccc1O	VACV Venus inh inconclusive, Vaccinia mCherry 1.58µM
Oc1ccc2ccccc2c1C=NCc1cn2ccsc2n1	Giardia FBPA inh 1µM (no result: FMDV inh)
CC[n+]1c(/C=C2\C=C(C)CC(C)(C)C2)sc2ccccc21	FMDV inh inconclusive
COc1cc2c(cc1OC)C(C1C(=O)CC(C)(C)CC1=O)N(C(=O)CCl)CC2 (configuration not stated)	none
O=C(Nc1ccc2c(c1)OCO2)c1ccc(Br)c(S(=O)(=O)N2CCCC2)c1	FMDV inh inconclusive, Vaccinia mCherry inconclusive
C=CS(=O)(=O)N(Cc1ccc(Cl)c(Cl)c1)C[C@@H](O)CO	VACV Venus inh 0.0501µM, Vaccinia mCherry 0.282µM (no result: Giardia FBPA inh)
COc1ccc(CCNC(=O)CC(c2ccccc2)c2cc(C)ccc2O)cc1OC (configuration not stated)	FMDV inh 18µM (no result: VACV Venus inh, Vaccinia mCherry)
CN1CCN(c2cc(N3CCc4ccccc4C3)c(F)cc2[N+](=O)[O-])CC1	VACV Venus inh inconclusive, Vaccinia mCherry 10µM
NC(c1ccccc1)c1csc(NC(=O)Nc2cccc(Cl)c2)n1 (configuration not stated)	VACV Venus inh 10µM (no result: Giardia FBPA inh)
O=C(Nc1ccc2c(c1)OCCO2)c1ccc(Br)c(S(=O)(=O)N2CCOCC2)c1	FMDV inh 18µM
C=CCOc1ccccc1C(=O)/C=C1/C(=O)Nc2ccccc21	FMDV inh 40µM (no result: VACV Venus inh, Vaccinia mCherry)
Cc1ccc2c(c1)cc(CN(C)Cc1nc(C)cs1)c(=O)n2C	none (no result: Giardia FBPA inh)
COc1ccc(Br)cc1/C=N/NC(=O)c1cc(Br)ccc1O	none (no result: VACV Venus inh, FMDV inh, Vaccinia mCherry)
CN(CC(=O)Nc1cccc(Cl)c1)S(=O)(=O)c1ccc2[nH]c3c(c2c1)CCCC3	none (no result: Giardia FBPA inh)
c1csc(-c2noc(CN3CCOCC3)n2)c1	none
C[C@H]1CC[C@]2(NC1)O[C@H]1C[C@H]3[C@@H]4CC[C@H]5C[C@@H](O[C@@H]6O[C@H](CO)[C@H](O[C@@H]7O[C@H](CO)[C@@H](O)[C@H](O[C@@H]8OC[C@@H](O)[C@H](O)[C@H]8O)[C@H]7O[C@@H]7O[C@H](CO)[C@@H](O)[C@H](O)[C@H]7O)[C@H](O)[C@H]6O)CC[C@]5(C)[C@H]4CC[C@]3(C)[C@H]1[C@@H]2C	VACV Venus inh inconclusive, FMDV inh 25µM, Vaccinia mCherry inconclusive (no result: Giardia FBPA inh)
CSc1nc(=O)[nH]c2nc[nH]c12	none (no result: Giardia FBPA inh, FMDV inh)
COc1cc2c(cc1OC)C(c1ccc(-c3ccc(Cl)c(Cl)c3)o1)=NCC2	VACV Venus inh inconclusive, FMDV inh 18µM
Cc1cnc(C)c(-c2cc(F)cc3c2OC(CNC(=O)c2cc(Cl)ccc2F)C3)n1 (configuration not stated)	none (no result: Giardia FBPA inh)
COc1ccccc1N1CCN(C(=S)Nc2ccc(S(=O)(=O)N3CCOCC3)cc2)CC1	VACV Venus inh inconclusive, FMDV inh 25.1µM, Vaccinia mCherry inconclusive
O=C(O)c1ccc2c(c1)C(=O)N(c1cccc(C(=O)/C=C/c3ccccc3)c1)C2=O	FMDV inh 25.1µM
COc1ccc(N2CSC3=C(C#N)C(c4ccc(OC)c(OC)c4)CC(=O)N3C2)c(OC)c1 (configuration not stated)	Giardia FBPA inh 1.41µM, Vaccinia mCherry inconclusive
COc1cccc(NC(=O)c2cnc(SCC(=O)NCc3ccc4c(c3)OCO4)n(C)c2=O)c1	FMDV inh inconclusive (no result: Giardia FBPA inh)
Cc1ccc(-c2cc3onc(-c4ccccc4)c3c(=O)n2C)cc1	VACV Venus inh inconclusive, FMDV inh 18µM (no result: Giardia FBPA inh)
COc1cc(OC)c(/C=C/c2nc3ccccc3o2)c(OC)c1	none (no result: Giardia FBPA inh, FMDV inh)
CS/C(N)=N/N=C/c1cc(Br)cc(Br)c1O	none (no result: VACV Venus inh, Vaccinia mCherry)
Cc1ccccc1C(=O)NCC(=O)Nc1ccc(C)c(S(=O)(=O)N2CCCCCC2)c1	FMDV inh 35.5µM (no result: Giardia FBPA inh)
CC(=O)Oc1ccc2cc(-c3nc4c(s3)CCc3ccccc3-4)c(=O)oc2c1	none (no result: Giardia FBPA inh, FMDV inh)
OC(CNc1ccccc1)COc1ccc(OCC(O)CNc2ccccc2)cc1 (configuration not stated)	VACV Venus inh 11µM, FMDV inh inconclusive (no result: Vaccinia mCherry)
Cc1nc2ccc(C(=O)N3CCc4c(cnc(C)c4CNC(=O)/C=C/c4cccs4)C3)cc2nc1C	none (no result: Giardia FBPA inh)
CCc1cc(SC#N)cc(CC)c1NC(=O)CCl	Giardia FBPA inh inconclusive, FMDV inh 25µM
